This is part of a sample that, as a whole, favours compounds with a hit. Of some 83,000 tested, about 20% had one in any assay.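 Each cell line was grown in a 96-well plate and treated with one concentration of compound for 48 hours. Values below 10 were considered active.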 Values without a mark were called inactive. The source made the active and inactive calls.
How the values were obtained:
Assay in all cases: NCI-60 one-dose screen, 48 h (100 = growth as untreated, 0 = no growth, -100 = all killed)
Details in all cases: 10 µM
[1] = test system: EKVX NSCLC
[2] = test system: SN12C renal
[3] = test system: UO-31 renal
[4] = test system: TK-10 renal
[5] = test system: ACHN renal
[6] = test system: CAKI-1 renal
[7] = test system: A498 renal
[8] = test system: CCRF-CEM leukemia
[9] = test system: MOLT-4 leukemia
[10] = test system: SR leukemia

SMILES | growth [1] | growth [2] | growth [3] | growth [4] | growth [5] | growth [6] | growth [7] | growth [8] | growth [9] | growth [10]
O=C(NC(Cc1ccc(O)cc1)C(=O)N=Nc1c(O)[nH]c2ccccc12)c1ccccc1 (configuration not stated) | 97.3% | 97.6% | 74.9% | 97.7% | 114% | 98.9% | 109% | 89.6% | 92.1% | 92.7%
CC(C)=CCc1ccc(O)c(=O)cc1C(C)C | 13.8% | 25% | -10.4% (active) | 18.3% | 24.8% | -8.29% (active) | 52.6% | 9.68% (active) | 8.5% (active) | 5.25% (active)
O=c1c2ccccc2nc(SCCN2CCCCC2)n1CCc1ccccc1 | 70.7% | 81.5% | 57.2% | 97.2% | 102% | 73.9% | 83.1% | – | – | –
COc1ccc2nc3ccccc3c(NCCNCC(C)O)c2c1 (configuration not stated) | 7.84% (active) | -4.73% (active) | 17.9% | 8.4% (active) | -3.07% (active) | 42.5% | -48.5% (active) | 5.94% (active) | 6.77% (active) | 4.1% (active)
N=c1nc(N)ncn1-c1ccccc1 | 99.7% | 87.3% | 94.5% | 102% | 101% | 97.9% | 83.8% | 84.9% | 109% | 97.4%
CC/C(=N\N=C(/CC)c1ccc(Br)cc1)c1ccc(Br)cc1 | 90.6% | 96% | 92.6% | 111% | 94.4% | 99.3% | 103% | 105% | 105% | 96.9%
O=C(Nc1ccncc1)C(=O)c1cn(S(=O)(=O)c2ccc(F)cc2)c2ccccc12 | 52.1% | 41.9% | 20.6% | 79% | 57.7% | 52.9% | 66.2% | 43.6% | 25.7% | 2.09% (active)
Cc1ccc(NC(=O)CSc2nc3ccccc3c(=O)n2CCc2ccccc2)c(C(=O)O)c1 | 73.4% | 96.6% | 78.5% | 117% | 91.1% | 81.5% | 87% | – | – | –
c1ccc2c(c1)oc1c3cccnc3ccc21 | 64.4% | 93.2% | 44.2% | 118% | 87.9% | 84.1% | 87.2% | 111% | 61.4% | –
COC(=O)C(=C\c1ccc2c(c1)OCO2)/C(=C/c1ccc2c(c1)OCO2)C(=O)OC | 97% | 112% | 90.3% | 100% | 94.3% | 94.7% | 106% | 101% | 105% | 98.8%
O=C(Nc1cccc(Br)c1)c1cc(=O)[nH]c2ccccc12 | 87.1% | 99.7% | 97.9% | 109% | 98.5% | 76.6% | 111% | 84.9% | 96.1% | 81%
COc1cc(-c2nc(-c3nnc(-c4ccc(F)c(Cl)c4)o3)c3ccccn23)cc(OC)c1OC | 64.2% | 43.9% | 29.5% | 56.7% | 10.7% | 58% | 40.6% | 68.6% | 67% | 42.4%
O=C(Nc1ccc(Cl)c(Cl)c1)Nc1c(Oc2ccc(Cl)c(Cl)c2)ccc(Cl)c1S(=O)(=O)O | 38.2% | 36.4% | 21.2% | 25.3% | 61.2% | 12.1% | -13.3% (active) | 13.5% | 25% | 1.34% (active)
COc1cc(/C=C2\Oc3cc(OCC(=O)c4ccccc4)ccc3C2=O)cc(OC)c1OC | 108% | 109% | 67.6% | 151% | 89.6% | 119% | 105% | 73.2% | 91% | –
Oc1[nH]c2ccc(Cl)cc2c1/C=c1/ccc2c(c1)N=C(c1cc(F)cc(F)c1)N=2 | 88.8% | 86.3% | 75.2% | 100% | 67.3% | 58.6% | 72.5% | 16.6% | 12.8% | 13.9%
CN1CCCNc2c(c(=O)c2=O)NCCCN(C)CCCNc2c(c(=O)c2=O)NCCCN(C)CCCNc2c(c(=O)c2=O)NCCCN(C)CCCNc2c(c(=O)c2=O)NCCCN(C)CCCNc2c(c(=O)c2=O)NCCCN(C)CCCNc2c(c(=O)c2=O)NCCCN(C)CCCNc2c(c(=O)c2=O)NCCC1 | 61.7% | 33.3% | 17.2% | 27.1% | 43.3% | 54.1% | 72.5% | – | – | –
Oc1[nH]c2ccc(Cl)cc2c1/C=c1/ccc2c(c1)N=C(c1cccs1)N=2 | 66.3% | 54.9% | 72.7% | 81.5% | 58% | 52.6% | 44.6% | 31.9% | 42.3% | 37%
CC[C@H]1CCC/C=C/[C@@H]2C[C@H](O)C[C@H]2[C@H](O)/C=C/C(=O)O1 | -1.36% (active) | 3.46% (active) | -9.94% (active) | -48% (active) | 0.373% (active) | -0.599% (active) | -45.3% (active) | 7.71% (active) | 0.81% (active) | 2.29% (active)
c1ccc2c(c1)oc1c3c(ccc12)NCCC3 | 59.5% | 87.4% | 65.9% | 135% | 101% | 97.4% | 77.3% | 96% | 97.5% | –
CN1c2ccccc2[C@]2(Cc3ccccc3)Cc3ccccc3N[C@H]12 | 114% | 109% | 73.4% | 114% | 103% | 112% | 113% | 92.2% | 90.2% | 91.2%
COc1cc(-c2cc(C(=O)N3CCN(C(=O)c4ccccc4NCc4cccs4)CC3)nc3cc(-c4ccccc4)nn23)cc(OC)c1OC | 94.4% | 87.5% | 39.8% | 70.1% | 73.9% | 55.2% | 74.2% | 73.9% | 79.3% | 23%
COc1cc(-c2nnc(-c3c(-c4ccc(F)cc4)nc4ccccn34)o2)cc(OC)c1OC | 97% | 68.2% | 62.9% | 89.7% | 51.8% | 91.3% | 62.7% | 89.1% | 89.6% | 25.3%
O=C1OCC2=C1C(c1ccc(Cl)c(Cl)c1)c1cc3c(cc1N2CCO)OCCO3 (configuration not stated) | 42.3% | 41.7% | 22% | 57% | 46.2% | 34.1% | -5.46% (active) | 7.16% (active) | 19.9% | 27.9%
Nc1ccc2cc(S(=O)(=O)O)cc(O)c2c1N=Nc1ccc(F)cc1 | 107% | 112% | 51.3% | 123% | 99.7% | 108% | 129% | 106% | 99.8% | –
COc1ccc(-c2nc3ncccn3c2-c2nnc(-c3ccc(F)cc3)o2)cc1 | 96% | 91% | 79.2% | 113% | 97.6% | 100% | 81% | 94.4% | 97.1% | 108%
CN(C)CC(O)c1ccc2cc(Br)c3ccccc3c2c1 (configuration not stated) | 58.5% | 53.9% | 57.6% | 81.8% | 17.2% | 73.1% | 23.9% | 57.9% | 31% | 4.67% (active)
COc1cc(-c2nc(-c3nnc(-c4ccccc4Cl)o3)c3ccccn23)cc(OC)c1OC | 92.2% | 82.9% | 67.6% | 106% | 68.3% | 86.2% | 84.3% | 51.4% | 56.3% | 72.2%
O=C(CNC(=O)OCc1ccccc1)NCC(=O)Oc1ccc([N+](=O)[O-])cc1 | 101% | 112% | 86.4% | 90.3% | 105% | 101% | 85% | 109% | 99.7% | 101%

Source: PubChem BioAssay (NCI)
